Rows were chosen to be rich in hits. Some 3.1% of all compounds tested hit in one or more screens of this group.
BoNT F protease – inhibitors of Botulinum neurotoxin F light chain protease; Multiplex microsphere protease cleavage assay, flow cytometry; inhibition, % at 10 µM; hit rate 0.22% among 360,000; AID 588497; in the data active = inhibition above about 35%, passing the limit was not always enough; inconclusive = no clear call, values can overlap the other calls; note: plate controls were buffer without enzyme for full effect and enzyme alone for no effect
Autofluor counter – counter-screen for toxin protease inhibitors: compound fluorescence; fluorescence intensity (concentration not given with the values); compound autofluorescence counterscreen, microsphere flow cytometry; hits give high values; hit rate 3.1% among 360,000; in the data active = fluorescence intensity above about 16000; inconclusive = no clear call, values can overlap the other calls
Anthrax LF inh2 – inhibitors of Bacillus anthracis lethal factor protease | hit rate 0.12% among 360,000 | multiplex microsphere protease cleavage assay, LF | inhibition, % at 10 µM | P15917; in the data active = inhibition above about 30%; inconclusive = no clear call, values can overlap the other calls; note: plate controls were buffer without enzyme for full effect and enzyme alone for no effect
BoNT A protease – inhibitors of Botulinum neurotoxin A light chain protease; multiplex microsphere protease substrate cleavage, flow cytometry; inhibition, % at 10 µM; hit rate 0.17% among 360,000; in the data active = inhibition above about 30%; inconclusive = no clear call, values can overlap the other calls; note: plate controls were buffer without enzyme for full effect and enzyme alone for no effect
PriA SSB inh – K. pneumoniae PriA-SSBct interaction inhibition; AlphaScreen SSBct-PriA binding, biotinylated peptide; inhibition, % at 33 µM; hit rate 0.6% among 430,000; AID 1272365; in the data active = inhibition mostly above about 37%, no sharp cut-off; inactive = mostly below about 20%;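 note: plate controls were negative control peptide for no effect and reference peptide for full effect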
BoNTA LC inh 1 – blocks botulinum neurotoxin A light chain protease; shares compounds with BoNT F protease; multiplex microsphere protease assay, flow cytometry; inhibition, % at 10 µM; hit rate 3% among 720; AID 602139; in the data active = inhibition above about 32%
BoNTF LC inh 1 – inhibitors of Botulinum neurotoxin F light chain protease; shares compounds with BoNT F protease; multiplex microsphere protease cleavage assay, flow cytometry; inhibition, % at 10 µM; 720 tested, under 10 active; call rule not given here
Anthrax LF CP1 – Bacillus anthracis lethal factor protease inhibition; 720 tested, under 10 active; shares compounds with BoNT F protease; multiplex microsphere protease cleavage assay, LF; inhibition, % at 10 µM; AID 602142; call rule not given here
BoNTA LC inh 2 – inhibitors of botulinum neurotoxin A light chain protease; inhibition, % at 10 µM; multiplex microsphere protease cleavage assay, flow cytometry; hit rate 10% among 150; shares compounds with BoNT A protease; AID 602325; in the data active = inhibition above about 24%
Anthrax LF CP2 – inhibitors of Bacillus anthracis lethal factor protease | multiplex microsphere protease cleavage assay | inhibition, % at 10 µM | hit rate 7% among 150 | shares compounds with BoNT A protease | AID 602327
BoNTF LC inh 2 – blocks botulinum neurotoxin F light chain protease | multiplex microsphere protease cleavage assay, flow cytometry | shares compounds with BoNT A protease | hit rate 7% among 150 | inhibition, % at 10 µM
An asterisk follows results filed as active; ? = inconclusive; . = not tested or not shown; + = active, no number. Cut-off read from the data, not from the text of the source, unless noted: active = inhibition above about 25%; inactive = the rest.

SMILES	BoNT F protease	Autofluor counter	Anthrax LF inh2	BoNT A protease	PriA SSB inh	BoNTA LC inh 1	BoNTF LC inh 1	Anthrax LF CP1	others
CN(CCOc1ccccc1)C(=O)c1cc([N+](=O)[O-])cc([N+](=O)[O-])c1	42*	4483	2	5	20	-1	-10	-2
Cc1ccc2nc3c(cc2c1)c(NC(=O)C(C)(C)C)nn3CC(C)C	15	2974	49*	2	-19	1	2	0
O=C(CC(C(=O)N1CCc2ccccc21)n1ccnc1)NCc1ccccc1 (stereo not given)	9	18019*	-5	10	-3	.	.	.
Cc1ccc2cc(CN(CC3CCCO3)C(=O)Nc3ccccc3F)c3nnnn3c2c1 (stereo not given)	-5	2001	0	0	-15	.	.	.
O=C(CSC1CCCC1)N1CCc2ncncc2C1	.	.	.	.	-2	.	.	.
Cc1cc2ccccc2c(=O)n1CC(=O)NCC(=O)N1CCN(c2cccc(Cl)c2)CC1	-1	20243*	-3	?	2	.	.	.
COc1ccc2c(c1)nc(-c1cccc(Br)c1)c(=O)n2C(c1ccccn1)c1nc2ccccc2[nH]1 (stereo not given)	-2	3816	24	30*	.	.	.	.	BoNTA LC inh 2=12;Anthrax LF CP2=8;BoNTF LC inh 2=10
COc1ccc(-c2ncc3ccccn23)cc1OC	-16	2757	-8	2	-1	2	1	3
COc1ccc(C)cc1NC(=O)c1ccoc1C	0	2987	2	0	-5	.	.	.
COc1cccc(O)c1CN1CCCC(C(=O)c2cccc(C(F)(F)F)c2)C1 (stereo not given)	1	4196	-5	0	-29	.	.	.
Cc1ccc(OCC(O)CN2CCN(c3ccc(C)cc3)CC2)cc1 (stereo not given)	?	4328	-5	-1	2	.	.	.
COc1ccc(C(=O)NCCn2ccc3ccccc32)cc1OC	12	5089	23	14	4	0	0	-2
Cc1ccc(-c2nc3cc(C)c(Br)c(C)n3c2Cc2cccc(Cl)c2)cc1	0	4668	-5	1	.	.	.	.	BoNTA LC inh 2=26*;Anthrax LF CP2=-2;BoNTF LC inh 2=16
CCOC(=O)C1=C(C)NC2=C(C(=O)CC(C)(C)C2)C1c1ccc(O)c(OCC)c1 (stereo not given)	4	4278	-1	1	-6	.	.	.
C=CCn1c(SCC(=O)c2ccc(F)cc2)nc2sc(CC)cc2c1=O	.	.	.	.	-9	.	.	.
O=C(COc1ccc(Cl)cc1Cl)N1CCc2[nH]c(=O)ccc2C1	.	.	.	.	-4	.	.	.
CCOC(=O)C1CCCN(c2c(NCCCN(CC)c3cccc(C)c3)c(=O)c2=O)C1 (stereo not given)	-1	2791	-2	0	13	.	.	.
CS(=O)(=O)N1CCC(c2nn(CC(=O)N3CCc4ccccc43)c(=O)n2-c2cccs2)CC1	.	.	.	.	-13	.	.	.
COc1c(C)cccc1C(=O)NCc1ccc2c(c1)OCO2	36*	3541	-12	-1	-5	0	-4	1
COc1ccc(-c2nc3cc(C)c(Br)c(C)n3c2Cc2ccccc2C(F)(F)F)cc1OC	-7	5906	-8	1	.	.	.	.	BoNTA LC inh 2=2;Anthrax LF CP2=-2;BoNTF LC inh 2=-2
CCc1ccc(C(=O)CN2C(=O)C(C)N(c3ccc(C)cc3)C2=O)cc1 (stereo not given)	50*	2666	0	4	-2	0	-1	-4
O=C(Cc1ccccc1)c1ccccn1	-5	10134	23	33*	-7	.	.	.	BoNTA LC inh 2=33*;Anthrax LF CP2=29*;BoNTF LC inh 2=3
Cc1cccc(NC(=O)NCc2ccc3[nH]c(C)cc3c2)c1	-97	2613	-87	50*	7	.	.	.	BoNTA LC inh 2=3;Anthrax LF CP2=1;BoNTF LC inh 2=12
O=C(COc1ccc(S(=O)(=O)NCc2ccccc2)cc1Cl)NCc1ccccn1	68*	2862	22	13	-13	2	-4	-1
Clc1ccc(-c2ncc3ccccn23)cc1	3	5802	22	51*	-7	0	-1	1
CCOc1ccccc1NC(=O)c1ccc(S(=O)(=O)N(C)c2ccccc2)cc1	-8	3483	-13	0	-14	.	.	.
COC(=O)c1cnc(SCc2ccc(Cl)cc2)n1C	-1	4783	5	-1	-19	.	.	.
